Experimental data reported in PubChem BioAssay (Tox21).
Several values for one entry are separate records, joined by “and”; a condition that tells them apart may be missing. Equal values may be shown once. Records with an inconclusive call do not appear. A number with no mark means an inactive call. Activity calls are given as the source filed them. Calls come from the whole dose curve; as a rule, active = well fitted cell-killing curve with a large enough effect in the repeat runs; inconclusive = weak or mixed curves, or effect the other way; inactive = no such curve, though single readings can be large or run the other way.

assay: qHTS assay for identifying genotoxic compounds that show differential cytotoxicity against isogenic chicken DT40 cell lines with known DNA damage response pathways - wild type cell line (AID 743012); conditions: DT40 wild type chicken cells viability, CellTiter-Glo, 40 h; series mostly up to 68.4 µM; activity change, negative = cytotoxicity: at the top concentration; note: nearly all actives have a fitted effect of over 60% in size
Excerpt: U.S. Tox21 Program National Center for Advancing Translational Sciences [NCATS] NIH Chemical Genomics Center [NCGC] U.S. Environmental Protection Agency [EPA] National Institutes of Environmental Health Sciences [NIEHS] National Toxicology Program [NTP] U.S. Food and Drug Administration [FDA] Tox21 Assay Overview: DNA repair pathways play a critical role in cellular homeostasis by repairing DNA damage induced by endogenous processes and xenobiotics. Isogenic chicken DT40 cell lines deficient in different DNA repair pathways can be used to identify genotoxic compounds and aid in characterizing the nature of the DNA damage induced. Two DNA repair-deficient cell lines with disrupted genes, Rad54/Ku70 or Rev3, were used to screen the Tox21 10K compound library. Possible genotoxicity was based on the presence of a significant increase in cytotoxicity in one or more of the DNA repair-deficient cell lines compared to that observed in the parental DNA repair-proficient cell line. CellTiter Glo viability assay (Promega, Madison, WI) was used to measure cell viability in these cells after compound treatment. This assay includes the data from the wild type cell line.
Tox21 Assay Protocol Summary: 300 DT40 wild type cells in 5 uL/well were dispensed into white, solid-bottom 1536-well plates using a Multidrop Combi (ThermoFisher Scientific, Waltham, MA) dispenser. After the assay plates were incubated at 37 C/5% CO2 for approximately 0.5 hour, 23 nL of compounds dissolved in DMSO, positive controls or DMSO only was transferred into the assay plate by a pintool work station (Kalypsys, San Diego, CA). The assay plates were incubated at 37 C/5% CO2 for 40 hours. After 5 uL per well of CellTiter-Glo reagent was added into each well of the assay plates, the plates were incubated for 30 min at room temperature and the luminescence intensity of the plates was measured using a ViewLux (PerkinElmer, Shelton, CT) plate reader.
% is set by controls: 0 for no effect and ±100 for the full control effect; potency is the fitted concentration of half-maximal effect.

Going from `CN1C(=O)N(C)C(O)C1O` (stereo not given) to `CC1(C)C(O)C(C)(C)C1O` (stereo not given), the “activity change, negative = cytotoxicity” value rises from -1.28% to 13.9%.

Compared with `N[C@H](C(=O)O)c1ccc(O)cc1`, `NC(=O)c1ccc(N)cc1` is higher in “activity change, negative = cytotoxicity” value: 7.37% for the first, 23% for the second.

Compared with `CC/C=C\CC/C=C/CO`, `CCCCC/C=C\CCC=O` is lower in “activity change, negative = cytotoxicity” value: 0.202% for the first, -4.54% for the second.

First: N[C@H]1CN(c2c(F)cc3c(=O)c(C(=O)O)cn(C4C[C@H]4F)c3c2Cl)CC12CC2 (stereo not given in full)
Second: CCN1CCC[C@H]1CNC(=O)c1c(O)c(Cl)cc(Cl)c1OC
The “activity change, negative = cytotoxicity” value of the first is higher: 7.9% for the first, -5.55% for the second.

Compared with `O=C1OC(=O)C2CCCCC12` (stereo not given), `O=C1CCCN1C1CCCCC1` is lower in “activity change, negative = cytotoxicity” value: 7.94% for the first, -9.09% for the second.

First: CN(C(=O)c1c(O)c2ccccc2n(C)c1=O)c1ccccc1
Second: O=C(O)COc1nn(Cc2ccccc2)c2ccccc12
The “activity change, negative = cytotoxicity” value of the first is lower: 0.368% for the first, 19.8% for the second.

Compared with `ClC(Cl)(Br)Br`, `CC(C)(C)c1nnc(NS(=O)(=O)c2ccccc2)s1` is higher in “activity change, negative = cytotoxicity” value: -1.16% for the first, 3.47% for the second.

Going from `CCCCCCOC(=O)CCCCC(=O)OCCCCCC` to `NC(CSCC(=O)O)C(=O)O` (stereo not given), the “activity change, negative = cytotoxicity” value rises from -2.23% to 16.4%.

Compared with `O=C1CCCC(=O)C1`, `O=C1CCCCCCCCCCCN1` is lower in “activity change, negative = cytotoxicity” value: 8.32% for the first, 1.41% for the second.

Going from `c1cnc(N2CCN(Cc3ccc4c(c3)OCO4)CC2)nc1` to `COc1ccccc1OCC(O)CN1CCN(CC(=O)Nc2c(C)cccc2C)CC1` (stereo not given), the “activity change, negative = cytotoxicity” value falls from -15.6% to -20%.

Compared with `CC(C[N+](C)(C)C)OC(N)=O` (stereo not given), `CC(C)CNCC(C)C` is higher in “activity change, negative = cytotoxicity” value: -0.13% for the first, 1.84% for the second.

Going from `Cc1c(NC(C)C)c(=O)n(-c2ccccc2)n1C` to `CCCN1CCCC[C@H]1C(=O)Nc1c(C)cccc1C`, the “activity change, negative = cytotoxicity” value falls from 8.85% to -17.4%.

Compared with `CC(=O)Nc1ccc(S(N)(=O)=O)cc1`, `CCOC(=O)c1cccc(N)c1` is lower in “activity change, negative = cytotoxicity” value: 9.36% for the first, -0.477% for the second.

Going from `O=C(O)c1ccccc1OP(=O)(O)O` to `O=S(O)CO`, the “activity change, negative = cytotoxicity” value rises from 3.08% to 5.6%.

In the case of `Nc1c[n+](N2CCOCC2)no1`, the “activity change, negative = cytotoxicity” value is reported as 3.77%.

First: NS(=O)(=O)c1cc(C(=O)O)cc(N2CCCC2)c1Oc1ccccc1
Second: CCN(CC)CCNC(=O)c1cc(S(C)(=O)=O)ccc1OC
The “activity change, negative = cytotoxicity” value of the first is higher: 11.2% [at 31.4 µM] for the first, 5.92% [at 31.4 µM] for the second.

In the case of `CC/C=C\CC/C=C/C(OCC)OCC`, the Potency is reported as 43.3 µM (active).
In the case of `CO[Si](CCCOCC1CO1)(OC)OC` (stereo not given), the Potency is reported as “inactive”.
With `CO[C@]12C[C@@H](COC(=O)c3cncc(Br)c3)CN(C)[C@@H]1Cc1cn(C)c3cccc2c13` the Potency was 5.96 µM (active).
With `CCN(CC)CCOCCOC(=O)C1(c2ccccc2)CCCC1` the Potency was 5.96 µM (active).
For `CC(C)(C)c1ccc(O)c(O)c1`, the Potency was 17.8 µM (active) and 6.11 µM (active).
With `FC(F)OC(Cl)C(F)(F)F` (stereo not given) the Potency was “inactive”.

Going from `CCOC(=O)CC(C)=O` to `C=C(C)C(=O)OCCCCCCCC(C)C`, the “activity change, negative = cytotoxicity” value falls from -0.0915% [at 95 µM] to -4.19% [at 95 µM].

With `O=c1n(CCO)c(=O)n(CCO)c(=O)n1CCO` the “activity change, negative = cytotoxicity” value was -11% [at 95 µM].
